According to PubChem BioAssay (NCI):
The panel holds about 83,000 compounds, 20% with a hit somewhere; the sample as a whole holds those more often.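 Testing used 96-well plates and a 48-hour single-concentration exposure. Example: -40 means 40% of the starting cells died.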 A number with no mark means an inactive call. Active and inactive are the calls of the source. The calls were made as follows: active = growth percent below 10; inactive = the rest.

What follows are molecules tested on MDA-MB-468 breast (assay: NCI-60 one-dose screen, 48 h (100 = growth as untreated, 0 = no growth, -100 = all killed)). Conditions: 10 µM unless noted.

Row | SMILES | growth
1 | CC(C)(C)c1ccc(Cn2c(-c3nonc3N)nc3ccccc32)cc1 | 47.6%
2 | COc1ccc2nc(-c3c(-c4ccccc4)nc4ncccn34)[nH]c2c1 | 89.4%
3 | COc1ccc(Cn2cnc3cc(C(=O)Nc4cccc5ccccc45)ccc32)c(OC)c1 | -31.6% [30 µM] (active)
4 | O=C(Nc1cccc([N+](=O)[O-])c1)NN1CCCCCC1 | 88.7%
5 | CC(=O)Nc1ccc(NC(=O)Nc2cccc(-c3nc(-c4ccc(NC(=O)c5cccnc5)cc4Cl)no3)c2)cc1C(F)(F)F | -84.7% (active)
6 | COc1cccc(Oc2ccccc2NC(=O)CNC(=O)c2cccc3ccccc23)c1 | 12.1% [5 µM]
7 | COc1ccc(C(=O)O)cc1.[Ag] | 93.9%
8 | O=C(/C=C/C12c3ccccc3C(c3ccccc31)C1C(=O)N(c3ccc(Cl)cc3)C(=O)C12)c1ccccn1 (configuration not stated) | -9.41% (active)
9 | CC1(C)CC[C@]2(C(=O)OC(=O)[C@]34CCC(C)(C)C[C@@H]3C3=CC[C@@H]5[C@@]6(C)CCC(=O)C(C)(C)[C@@H]6CC[C@@]5(C)[C@]3(C)CC4)CC[C@]3(C)C(=CC[C@@H]4[C@@]5(C)CCC(=O)C(C)(C)[C@@H]5CC[C@]43C)[C@H]2C1 | 61.5% [100 µM]
10 | COC(=O)c1cc(-c2ccccc2)[nH]c1N/N=C/c1c(Cl)cccc1Cl | -7.8% (active)
11 | O=c1[nH]cc(/C=N\Nc2ccccc2)c(=O)[nH]1 | 90.7%
12 | CN=c1ccc2nc3ccc(N)cc3sc-2c1 | -5.28% (active)
